Measured values from PubChem BioAssay (EPA / NIEHS).
Records with an inconclusive call do not appear. Calls of active or inactive are those of the source. The calls were made as follows, unless noted: active = hit-call score of the fitted dose curve at least 0.9, where 1 is the maximum; inconclusive = response in the unintended direction; inactive = score below 0.9.

Columns and labels:
[1] = target: Steroid hormone receptor ERR1 (Homo sapiens) (UniProt P11474); test: ATG_ERRa_TRANS: Attagene TRANS-FACTORIAL HepG2 Assay for human Estrogen-Related Receptor alpha (ERRa) (AID 2282971); settings: HepG2 Attagene TRANS reporter, ERRa transactivation
Summary of the method: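 HepG2 cells were transiently transfected with multiple GAL4-UAS reporter units, then dosed with compound for 24 h. Total RNA was reverse-transcribed, reporter cDNA PCR-amplified and fluorescently labelled, and fragments resolved by capillary electrophoresis; induction was compared with DMSO.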

[2] = target: X-box-binding protein 1 (Homo sapiens) (UniProt P17861); test: ATG_Xbp1_CIS: Attagene CIS-FACTORIAL HepG2 Assay for human X-box Binding Protein 1 (XBP1) (AID 2282972; active = hit-call score of the fitted dose curve at least 0.9, where 1 is the maximum; inactive = score below 0.9); settings: HepG2 XBP1 cis-element reporter, Attagene multiplex; actives raise or lower the signal
Summary of the method: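 Changes in reporter transcript abundance, read by RT-PCR and capillary electrophoresis, reflect endogenous transcription factor activity. Transfected HepG2 cells received compound for 24 hours; DMSO defined baseline for bidirectional analysis.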

[3] = ATG_GAL4_TRANS: Attagene TRANS-FACTORIAL HepG2 Assay for GAL4 (Internal Marker) (AID 2282976); settings: HepG2 Attagene TRANS GAL4 internal marker reporter
Summary of the method: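 Fluorescence from capillary electrophoresis of labelled RT-PCR products quantifies reporter mRNA induction after 24 h dosing of HepG2 cells carrying transfected GAL4-UAS reporter transcription units. Vehicle DMSO serves as baseline.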

[4] = target: Estrogen-related receptor gamma (Homo sapiens) (UniProt P62508); test: ATG_ERRg_TRANS: Attagene TRANS-FACTORIAL HepG2 Assay for human Estrogen-Related Receptor gamma (ERRg) (AID 2282977); settings: HepG2 Attagene TRANS reporter, ERRg transactivation;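 also: hits increase reporter signal over DMSO so potencies reflect activators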
Summary of the method: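 Exogenous NR-Gal4 chimera activity was assessed in HepG2 cells bearing transfected GAL4-UAS reporters. After 24 h dosing, total RNA underwent RT-PCR, fluorescent primer extension and HpaI digestion before capillary electrophoresis, with gain of signal scored against DMSO.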

[5] = target: Glucocorticoid receptor (Homo sapiens) (UniProt P04150); test: ATG_GR_TRANS: Attagene TRANS-FACTORIAL HepG2 Assay for human Glucocorticoid Receptor (GR) (AID 2282978); settings: HepG2 Attagene TRANS GR reporter, mRNA transcription;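 also: activators score as hits since higher reporter transcript over DMSO is fitted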
Summary of the method: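 Transiently transfected HepG2 cells express chimeric NR-GAL4 proteins acting on GAL4-UAS reporter units. Compounds are applied for 24 h. mRNA induction over DMSO is measured by capillary electrophoresis.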

[6] = target: Oxysterols receptor LXR-alpha (Homo sapiens) (UniProt Q13133); test: ATG_LXRa_TRANS: Attagene TRANS-FACTORIAL HepG2 Assay for human Liver X Receptor alpha (LXRa) (AID 2282980); settings: HepG2 Attagene TRANS reporter, LXRa transactivation
Summary of the method: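 Transient HepG2 transfectants, 24 h dosing, RT-PCR/CE mRNA reporter quantitation; gain-of-signal vs DMSO.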

[7] = target: Oxysterols receptor LXR-beta (Homo sapiens) (UniProt P55055); test: ATG_LXRb_TRANS: Attagene TRANS-FACTORIAL HepG2 Assay for human Liver X Receptor beta (LXRb) (AID 2282981); settings: HepG2 Attagene TRANS GAL4-LXRb reporter, mRNA
Summary of the method: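 After 24 h of chemical treatment, transfected HepG2 cells yield total RNA; reporter cDNA is PCR-amplified, FAM-labelled, HpaI-cut and run on capillary electrophoresis. Signal reflects chimeric LXRb-Gal4 activity on GAL4-UAS reporters.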

[8] = target: Androgen receptor (Homo sapiens) (UniProt P10275); test: ATG_AR_TRANS: Attagene TRANS-FACTORIAL HepG2 Assay for human Androgen Receptor (AR) (AID 2282973); settings: HepG2 Attagene TRANS-FACTORIAL AR reporter transcription
Summary of the method: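 Transfected HepG2, 24 h treatment, chimeric NR-Gal4 driving GAL4-UAS reporters. mRNA induction by RT-PCR/capillary electrophoresis fluorescence; DMSO as negative control and baseline.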

[9] = ATG_M_19_TRANS: Attagene TRANS-FACTORIAL HepG2 Assay for M19 Transcription Factor (Internal Marker) (AID 2282974); settings: HepG2 Attagene TRANS-FACTORIAL M19 internal marker reporter
Summary of the method: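 Multiplexed TRANS format: HepG2 liver cells bearing transient GAL4-UAS reporter units, chemical treatment 24 h, reporter transcripts quantified by RT-PCR plus capillary electrophoresis. DMSO defines baseline.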

[10] = target: Bile acid receptor (Homo sapiens) (UniProt Q96RI1); test: ATG_FXR_TRANS: Attagene TRANS-FACTORIAL HepG2 Assay for Farnesoid X Receptor (FXR) (AID 2282979); settings: HepG2 Attagene TRANS FXR-GAL4 reporter transcription;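 also: hits raise reporter mRNA above DMSO so AC50 marks FXR activation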
Summary of the method: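 Chimeric FXR-GAL4 activity in transiently transfected human HepG2 liver cells is scored as induction of reporter mRNA after 24 h of dosing. Detection uses RT-PCR with fluorescent labelling and capillary electrophoresis, with DMSO serving as baseline.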

Measured: AC50

Glucocorticoid receptor (Homo sapiens), sequence (P04150 whole entry, looked up, the tested form may be a part): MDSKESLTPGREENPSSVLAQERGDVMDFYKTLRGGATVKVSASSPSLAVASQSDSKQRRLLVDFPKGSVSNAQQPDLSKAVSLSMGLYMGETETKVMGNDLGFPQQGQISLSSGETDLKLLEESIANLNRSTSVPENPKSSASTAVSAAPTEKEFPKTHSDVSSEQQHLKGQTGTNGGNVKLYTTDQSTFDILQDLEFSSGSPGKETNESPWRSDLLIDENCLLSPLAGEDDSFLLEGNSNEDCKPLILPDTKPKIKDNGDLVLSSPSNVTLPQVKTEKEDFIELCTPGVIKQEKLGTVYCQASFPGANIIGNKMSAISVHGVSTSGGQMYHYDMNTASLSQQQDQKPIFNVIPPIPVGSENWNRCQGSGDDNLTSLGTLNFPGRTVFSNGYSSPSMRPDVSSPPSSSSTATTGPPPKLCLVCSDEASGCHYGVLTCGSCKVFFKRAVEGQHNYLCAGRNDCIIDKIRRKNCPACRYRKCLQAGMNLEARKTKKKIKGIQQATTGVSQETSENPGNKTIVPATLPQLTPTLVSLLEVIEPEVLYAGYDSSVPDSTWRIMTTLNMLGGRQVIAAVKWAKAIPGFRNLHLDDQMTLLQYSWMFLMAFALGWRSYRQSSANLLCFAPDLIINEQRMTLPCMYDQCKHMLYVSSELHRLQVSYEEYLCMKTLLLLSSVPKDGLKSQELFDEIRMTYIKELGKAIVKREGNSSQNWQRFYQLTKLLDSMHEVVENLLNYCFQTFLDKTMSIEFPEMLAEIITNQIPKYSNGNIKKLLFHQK
Oxysterols receptor LXR-beta (Homo sapiens), sequence (P55055 whole entry, looked up, the tested form may be a part): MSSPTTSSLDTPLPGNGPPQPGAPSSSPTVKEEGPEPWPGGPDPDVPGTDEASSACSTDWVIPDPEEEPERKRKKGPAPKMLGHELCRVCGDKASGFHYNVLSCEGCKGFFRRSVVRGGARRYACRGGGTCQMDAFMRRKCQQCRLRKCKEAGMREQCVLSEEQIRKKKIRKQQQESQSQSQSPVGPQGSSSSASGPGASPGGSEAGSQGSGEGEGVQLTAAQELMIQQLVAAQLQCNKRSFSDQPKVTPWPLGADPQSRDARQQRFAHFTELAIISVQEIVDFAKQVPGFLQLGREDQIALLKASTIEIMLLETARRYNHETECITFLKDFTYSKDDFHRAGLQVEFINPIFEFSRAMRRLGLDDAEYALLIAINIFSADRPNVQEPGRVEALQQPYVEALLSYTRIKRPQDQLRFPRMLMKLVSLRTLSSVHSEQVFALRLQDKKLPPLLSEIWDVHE
Oxysterols receptor LXR-alpha (Homo sapiens), sequence (Q13133 whole entry, looked up): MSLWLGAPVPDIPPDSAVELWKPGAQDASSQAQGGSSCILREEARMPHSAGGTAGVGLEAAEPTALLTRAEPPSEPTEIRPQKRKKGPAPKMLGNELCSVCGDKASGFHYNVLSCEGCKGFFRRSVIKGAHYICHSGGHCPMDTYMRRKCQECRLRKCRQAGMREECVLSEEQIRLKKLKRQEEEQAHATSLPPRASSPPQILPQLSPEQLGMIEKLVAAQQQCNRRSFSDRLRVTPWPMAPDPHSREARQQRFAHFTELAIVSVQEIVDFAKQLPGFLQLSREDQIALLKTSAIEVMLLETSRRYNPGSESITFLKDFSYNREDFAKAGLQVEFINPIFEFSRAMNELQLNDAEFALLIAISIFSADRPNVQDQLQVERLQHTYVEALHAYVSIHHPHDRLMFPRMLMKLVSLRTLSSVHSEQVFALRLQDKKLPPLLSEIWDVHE
Estrogen-related receptor gamma (Homo sapiens), sequence (P62508 whole entry, looked up, the tested form may be a part): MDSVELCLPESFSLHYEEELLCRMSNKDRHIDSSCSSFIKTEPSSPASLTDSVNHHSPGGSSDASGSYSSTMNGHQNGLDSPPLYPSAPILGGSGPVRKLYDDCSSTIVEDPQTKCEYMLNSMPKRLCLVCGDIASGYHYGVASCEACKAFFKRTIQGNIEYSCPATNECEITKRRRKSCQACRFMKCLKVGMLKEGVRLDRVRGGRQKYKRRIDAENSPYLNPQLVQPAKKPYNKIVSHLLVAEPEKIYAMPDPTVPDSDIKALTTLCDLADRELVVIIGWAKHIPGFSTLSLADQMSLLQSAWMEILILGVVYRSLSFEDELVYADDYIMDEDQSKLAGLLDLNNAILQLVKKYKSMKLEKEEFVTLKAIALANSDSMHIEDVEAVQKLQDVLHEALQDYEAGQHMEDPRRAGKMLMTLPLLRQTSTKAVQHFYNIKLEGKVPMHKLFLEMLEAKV
Steroid hormone receptor ERR1 (Homo sapiens), sequence (P11474 whole entry, looked up, the tested form may be a part): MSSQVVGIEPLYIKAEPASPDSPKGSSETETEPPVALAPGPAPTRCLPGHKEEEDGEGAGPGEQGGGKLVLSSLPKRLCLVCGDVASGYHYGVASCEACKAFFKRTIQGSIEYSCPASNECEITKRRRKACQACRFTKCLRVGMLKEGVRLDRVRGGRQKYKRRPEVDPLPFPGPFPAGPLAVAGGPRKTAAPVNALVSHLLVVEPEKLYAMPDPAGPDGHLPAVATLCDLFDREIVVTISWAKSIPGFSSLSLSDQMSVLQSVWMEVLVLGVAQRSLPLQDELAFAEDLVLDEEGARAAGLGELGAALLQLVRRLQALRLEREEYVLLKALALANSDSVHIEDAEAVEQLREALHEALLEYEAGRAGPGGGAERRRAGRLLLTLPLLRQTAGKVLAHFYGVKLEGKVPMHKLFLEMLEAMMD
X-box-binding protein 1 (Homo sapiens), sequence (P17861 whole entry, looked up): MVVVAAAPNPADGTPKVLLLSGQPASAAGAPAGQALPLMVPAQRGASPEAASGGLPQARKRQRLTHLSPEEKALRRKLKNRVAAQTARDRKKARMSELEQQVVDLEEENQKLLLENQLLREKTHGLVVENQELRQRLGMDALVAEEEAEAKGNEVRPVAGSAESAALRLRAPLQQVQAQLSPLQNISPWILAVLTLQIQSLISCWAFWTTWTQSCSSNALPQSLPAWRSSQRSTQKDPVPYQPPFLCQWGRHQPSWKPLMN
Androgen receptor (Homo sapiens), sequence (P10275 whole entry, looked up, the tested form may be a part): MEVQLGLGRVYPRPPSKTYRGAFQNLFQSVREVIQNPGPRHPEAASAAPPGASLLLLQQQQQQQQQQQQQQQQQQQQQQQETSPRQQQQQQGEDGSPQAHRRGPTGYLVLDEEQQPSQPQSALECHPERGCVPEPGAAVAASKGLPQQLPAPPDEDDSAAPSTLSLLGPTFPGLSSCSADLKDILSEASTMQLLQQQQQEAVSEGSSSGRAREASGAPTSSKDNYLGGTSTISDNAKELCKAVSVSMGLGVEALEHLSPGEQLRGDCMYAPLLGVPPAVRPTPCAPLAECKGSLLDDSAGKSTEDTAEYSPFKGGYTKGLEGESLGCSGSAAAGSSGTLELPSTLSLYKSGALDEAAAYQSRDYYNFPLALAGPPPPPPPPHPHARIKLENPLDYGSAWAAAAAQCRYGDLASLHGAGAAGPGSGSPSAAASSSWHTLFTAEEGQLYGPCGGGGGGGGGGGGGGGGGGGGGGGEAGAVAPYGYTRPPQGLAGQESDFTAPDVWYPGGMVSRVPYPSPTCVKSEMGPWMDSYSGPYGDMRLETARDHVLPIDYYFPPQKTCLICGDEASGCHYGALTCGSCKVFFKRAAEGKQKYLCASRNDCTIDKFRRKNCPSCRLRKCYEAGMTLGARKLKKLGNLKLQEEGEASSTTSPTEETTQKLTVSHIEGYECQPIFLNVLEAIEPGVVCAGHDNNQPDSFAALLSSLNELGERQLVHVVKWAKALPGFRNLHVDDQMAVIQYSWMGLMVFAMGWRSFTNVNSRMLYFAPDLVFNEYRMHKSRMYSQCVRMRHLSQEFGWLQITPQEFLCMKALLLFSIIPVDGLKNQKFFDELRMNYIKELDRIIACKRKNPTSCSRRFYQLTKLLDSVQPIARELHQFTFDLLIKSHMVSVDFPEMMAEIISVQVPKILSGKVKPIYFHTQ
Bile acid receptor (Homo sapiens), sequence (Q96RI1 whole entry, looked up, the tested form may be a part): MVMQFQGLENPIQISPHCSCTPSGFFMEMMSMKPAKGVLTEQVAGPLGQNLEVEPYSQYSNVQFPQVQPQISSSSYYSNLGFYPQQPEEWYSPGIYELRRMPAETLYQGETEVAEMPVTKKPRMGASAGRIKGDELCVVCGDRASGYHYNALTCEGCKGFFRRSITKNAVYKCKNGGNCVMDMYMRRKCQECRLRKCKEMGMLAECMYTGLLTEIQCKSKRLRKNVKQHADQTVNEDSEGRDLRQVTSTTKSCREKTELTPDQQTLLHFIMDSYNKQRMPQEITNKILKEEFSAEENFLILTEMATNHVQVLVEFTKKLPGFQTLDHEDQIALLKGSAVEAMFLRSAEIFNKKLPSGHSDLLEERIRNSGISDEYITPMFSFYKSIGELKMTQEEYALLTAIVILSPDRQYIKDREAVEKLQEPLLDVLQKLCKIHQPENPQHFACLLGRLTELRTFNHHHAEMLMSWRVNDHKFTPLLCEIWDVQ

CCOP(=S)(OCC)O/N=C(\C#N)c1ccccc1
inactive: [1] | [2] | [3] | [4] | [5]

O=C(O)COc1ccc(Cl)cc1
inactive: [1] | [2] | [3] | [4] | [5] | [6] | [7]

O=C(Cl)OCCOCCOC(=O)Cl
inactive: [1] | [2] | [8] | [9] | [6] | [7]

NC(=O)CCl
inactive: [2] | [8] | [6] | [7]

O=C1C[C@@H]2OCC=C3CN4CC[C@]56c7ccccc7N1[C@H]5[C@H]2[C@H]3C[C@H]46
inactive: [2] | [9] | [3] | [6]

CCOP(=O)(OCC)OC(=CCl)c1ccc(Cl)cc1Cl
inactive: [2] | [9] | [3]

Cc1cc(Cl)ccc1OCCCC(=O)O
inactive: [2] | [8] | [3] | [5] | [6]

CCOP(=S)(OCC)SCS(=O)(=O)C(C)(C)C
inactive: [2] | [8] | [3] | [5] | [10]
active: [6] 34.1 µM | [7] 53.5 µM

CCOC(=O)C(SP(=S)(OC)OC)c1ccccc1 (stereo unspecified)
inactive: [2] | [9] | [3] | [4] | [6] | [7]

O=C(CCl)Nc1ccccc1
active: [2] 22 µM
inactive: [8] | [6] | [7]

O=C(O)COc1cc(Cl)c(Cl)cc1Cl
inactive: [2] | [8] | [5]

C=CC(Cl)CCl (stereo unspecified)
inactive: [2] | [8] | [5]

CC(F)(F)CC(F)(F)F
inactive: [2] | [8] | [3] | [5] | [10] | [6]

OCCCCO
inactive: [2] | [9] | [3] | [4] | [6] | [7]

CCCCN(CCCC)C(=S)[S-].CCCCN(CCCC)C(=S)[S-].[Ni+2]
inactive: [2] | [9] | [3] | [6] | [7]

CS(=O)(=O)c1ccc(C(=O)C2C(=O)CCCC2=O)c(Cl)c1COCC(F)(F)F
inactive: [2] | [9] | [3] | [4] | [5] | [6] | [7]

CCCCCCCCCCCCCCC(Br)C(=O)O (stereo unspecified)
inactive: [9] | [3] | [5] | [10]
active: [2] 152 µM

OC[P+](CO)(CO)CO
inactive: [2] | [9] | [3] | [5] | [7]

Nc1c(Oc2ccccc2)cc(O)c2c1C(=O)c1ccccc1C2=O
inactive: [2] | [9] | [3] | [5] | [7]

BrCC(Br)c1ccccc1 (stereo unspecified)
inactive: [2] | [8] | [3] | [5] | [10]

COc1ccc([N+](=O)[O-])cc1O
inactive: [2] | [8] | [3] | [5] | [10] | [6]

CC(C)N(C(=O)CCl)c1ccccc1
inactive: [8] | [5] | [7]
active: [2] 47.9 µM

C1CN2CCN1CC2
inactive: [2] | [9] | [3]

CC(C)[N+](=O)[O-]
inactive: [2] | [9] | [3] | [5] | [10] | [7]

CC(=O)C(F)(F)C(F)(F)F
inactive: [2] | [8] | [3] | [5] | [10]

Clc1cccc(Cl)c1
inactive: [2] | [9] | [3] | [4] | [5]

C[CH2][Hg][S]c1ccccc1C(=O)O
active: [2] 2.7 µM
inactive: [8] | [4] | [5] | [6] | [7]

CCOC(=O)c1ccccc1S(=O)(=O)NC(=O)Nc1nc(Cl)cc(OC)n1
inactive: [2] | [8] | [5]

O=C=Nc1ccc(Cl)cc1
inactive: [2] | [9] | [3] | [6] | [7]

O=C1C=CC(=O)c2ccccc21
inactive: [2] | [8] | [4] | [5] | [10] | [6] | [7]

[Cl][Sn]([c]1ccccc1)([c]1ccccc1)[c]1ccccc1
active: [2] 0.242 µM
inactive: [8] | [4] | [10] | [7]

Nc1ccc(Br)cc1
inactive: [2] | [9] | [3] | [10] | [6] | [7]
active: [5] 100 µM

Brc1ccc(Br)cc1
inactive: [2] | [9] | [3] | [4] | [6]

O=S1(=O)OC(c2cc(Br)c(O)c(Br)c2)(c2cc(Br)c(O)c(Br)c2)c2ccccc21
inactive: [2] | [8] | [10]

c1cc[c]([Sb]([c]2ccccc2)[c]2ccccc2)cc1
inactive: [2] | [8] | [5] | [10]

O=S(=O)(C(Cl)(Cl)Cl)C(Cl)(Cl)Cl
active: [2] 15.4 µM
inactive: [9] | [3] | [6]

CN(C1CCCCC1)C1CCCCC1
inactive: [2] | [8] | [5] | [6]

CCCCOC(C)=O
inactive: [2] | [9] | [3] | [10] | [6] | [7]

CCCCC(CC)C(=O)Cl (stereo unspecified)
inactive: [2] | [9]

C[N+](C)(C)Cc1ccccc1
inactive: [2] | [9] | [3] | [6] | [7]

CCOP(=S)(OCC)SCSc1cc(Cl)ccc1Cl
inactive: [2] | [9] | [3] | [5] | [7]
